Most compounds without a hit are left out; they make up all but 2% or so of the library.
LEDGF integ inh – blocks HIV-1 LEDGF/p75-dependent DNA integration; TR-FRET IN-LEDGF/p75 DNA integration, Eu/Cy5; inhibition, % at 3.7 µM; hit rate 0.64% among 370,000; AID 743269;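 active means inhibition above the screen-wide mean plus 3 SD, cut at about 13% in these data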;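 further: signal is the Cy5 over europium emission ratio at 671 and 618 nm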
MBD2 DNA inh – blocks human MBD2 binding to methylated DNA | hit rate 0.31% among 370,000 | Q9UBB5 | TR-FRET, MBD2 binding to methylated oligonucleotide | AID 686964 | inhibition, % at 4.4 µM; in the data active means inhibition above about 13%
UHRF1 MBD2 ctr – human UHRF1 methylated DNA binding inhibitors; Q96T88; UHRF1 binding to methylated oligo, TR-FRET; inhibition, % at 4.4 µM; hit rate 0.75% among 370,000; AID 687016;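 further: UHRF1 SRA domain binding a hemimethylated CpG hairpin DNA probe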
Rin1 Abl inh – human Rin1-Abl interaction inhibition. TR-FRET Rin1/Abl binding, biochemical. inhibition, % at 7.35 µM. hit rate 0.4% among 360,000; in the data active means inhibition above about 5%, passing the limit was not always enough
Target sequence (P00519 whole entry, looked up): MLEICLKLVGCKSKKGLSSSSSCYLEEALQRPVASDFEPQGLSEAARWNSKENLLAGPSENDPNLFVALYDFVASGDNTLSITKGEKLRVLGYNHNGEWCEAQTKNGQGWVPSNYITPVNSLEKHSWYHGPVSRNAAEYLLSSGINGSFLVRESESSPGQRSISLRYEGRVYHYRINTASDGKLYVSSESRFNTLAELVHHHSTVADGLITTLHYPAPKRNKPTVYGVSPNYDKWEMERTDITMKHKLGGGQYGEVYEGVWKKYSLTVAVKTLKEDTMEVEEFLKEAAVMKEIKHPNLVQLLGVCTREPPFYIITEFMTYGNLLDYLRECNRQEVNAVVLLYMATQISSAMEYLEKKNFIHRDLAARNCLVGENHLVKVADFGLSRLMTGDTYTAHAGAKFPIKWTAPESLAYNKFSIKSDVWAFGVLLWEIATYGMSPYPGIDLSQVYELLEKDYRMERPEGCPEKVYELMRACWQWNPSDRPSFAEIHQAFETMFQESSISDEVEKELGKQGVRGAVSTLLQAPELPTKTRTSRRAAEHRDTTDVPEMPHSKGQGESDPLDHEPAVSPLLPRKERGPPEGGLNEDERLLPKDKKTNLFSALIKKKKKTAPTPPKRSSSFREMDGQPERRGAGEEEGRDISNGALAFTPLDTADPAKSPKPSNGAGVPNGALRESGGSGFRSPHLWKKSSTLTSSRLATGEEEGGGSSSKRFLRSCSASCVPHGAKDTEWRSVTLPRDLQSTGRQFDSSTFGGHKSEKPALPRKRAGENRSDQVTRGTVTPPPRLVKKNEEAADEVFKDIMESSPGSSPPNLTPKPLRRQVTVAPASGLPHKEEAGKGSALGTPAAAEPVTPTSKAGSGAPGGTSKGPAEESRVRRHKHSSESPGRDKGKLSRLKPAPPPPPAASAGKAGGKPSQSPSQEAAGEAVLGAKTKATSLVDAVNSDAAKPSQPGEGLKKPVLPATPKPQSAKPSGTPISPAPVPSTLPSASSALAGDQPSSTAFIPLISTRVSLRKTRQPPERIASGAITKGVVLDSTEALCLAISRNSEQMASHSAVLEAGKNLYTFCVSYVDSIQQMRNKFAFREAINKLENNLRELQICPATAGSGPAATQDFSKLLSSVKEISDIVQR
Target sequence (Q13671 whole entry, looked up): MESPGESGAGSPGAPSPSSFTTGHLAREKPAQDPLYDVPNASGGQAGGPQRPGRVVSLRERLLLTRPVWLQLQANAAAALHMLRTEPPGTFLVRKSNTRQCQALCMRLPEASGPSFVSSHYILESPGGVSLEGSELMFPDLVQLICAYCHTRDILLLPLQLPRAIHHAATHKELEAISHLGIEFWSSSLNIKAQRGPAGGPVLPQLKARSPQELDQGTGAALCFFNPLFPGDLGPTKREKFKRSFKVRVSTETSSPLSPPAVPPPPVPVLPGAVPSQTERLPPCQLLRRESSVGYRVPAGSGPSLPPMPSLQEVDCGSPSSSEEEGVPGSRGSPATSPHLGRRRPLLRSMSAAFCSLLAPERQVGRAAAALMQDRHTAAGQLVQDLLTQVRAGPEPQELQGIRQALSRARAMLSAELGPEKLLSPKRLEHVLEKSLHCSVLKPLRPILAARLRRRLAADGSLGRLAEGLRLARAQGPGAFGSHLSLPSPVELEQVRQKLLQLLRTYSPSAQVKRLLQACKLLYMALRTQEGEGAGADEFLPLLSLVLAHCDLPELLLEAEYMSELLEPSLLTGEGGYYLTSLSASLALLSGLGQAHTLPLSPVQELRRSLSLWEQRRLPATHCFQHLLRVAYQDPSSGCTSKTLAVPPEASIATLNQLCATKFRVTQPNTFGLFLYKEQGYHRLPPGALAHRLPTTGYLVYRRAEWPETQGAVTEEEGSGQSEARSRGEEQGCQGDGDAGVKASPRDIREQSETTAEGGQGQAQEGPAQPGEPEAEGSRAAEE
TCR-CD3 inh – inhibitors of human TCR-CD3 interaction. TAMRA-labeled TCR probe fluorescence, biochemical. inhibition, % at 9.4 µM. hit rate 0.37% among 360,000. AID 651800; in the data active means inhibition above about 19%;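 further: recombinant mutant TCR 2C K166C tagged with TAMRA read by polarization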
UHRF1 ctr MBD2 – counter-screen for MBD2 inhibitors: human UHRF1 methylated DNA binding inhibitors; hit rate 25% among 1,000; inhibition, % at 4.4 µM; AID 720530; UHRF1 binding to methylated oligonucleotide, TR-FRET; shares compounds with MBD2 DNA inh;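 further: UHRF1 SRA domain binding a labeled hemimethylated CpG hairpin DNA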
MBD2 DBD conf – MBD2-DBD methyl-DNA binding inhibition, TR-FRET confirmation | shares compounds with MBD2 DNA inh | TR-FRET MBD2-DBD binding to methylated oligonucleotide | inhibition, % at 4.4 µM | hit rate 26% among 1,000; in the data active means inhibition above about 14%
Each line names hits and unclear results; the compound was inactive in the other large screens (follow-up assays come after a bar, where shown). Unless noted, no stated cut-off is given here; in the data, active means inhibition above about 21%; inactive means the rest.

CC(C)(C)C(=O)Nc1cc(S(=O)(=O)N2CCCCC2)ccc1N1CCCCC1	MBD2 DNA inh 14.2 | UHRF1 ctr MBD2 inactive | MBD2 DBD conf inactive
Cc1sc2ncnc(N3CCC(C(=O)Nc4ccc(OC(F)F)c(Cl)c4)CC3)c2c1C	none
CNc1c2cccc(C)c2nc2c(C(=O)NCCN(C)C)cccc12	MBD2 DNA inh 91, UHRF1 MBD2 ctr 61 | UHRF1 ctr MBD2 55 | MBD2 DBD conf 103
CCN(CC)CCOc1ccc2c(c1)C(=NO)c1cc(OCCN(CC)CC)ccc1-2	MBD2 DNA inh 41, UHRF1 MBD2 ctr 54 | UHRF1 ctr MBD2 62 | MBD2 DBD conf 47
COC(=O)CSc1nnc(CNC(=O)c2ccc(S(=O)(=O)N(C)C)cc2)n1C	none
Cc1onc(-c2ccccc2)c1C(=O)NCCc1ccc(S(N)(=O)=O)cc1	none
CC(NC(=O)COC(=O)CNS(=O)(=O)/C=C/c1ccccc1)c1ccccc1 (stereo not drawn)	none
Cc1cc2[nH]c3c4ccccc4nc(C)c3c2cc1C	MBD2 DNA inh 17.0 | UHRF1 ctr MBD2 inactive | MBD2 DBD conf 32.9
NC(=O)c1ncn([C@@H]2O[C@H](CNCc3ccccc3OCc3ccc(Cl)cc3Cl)[C@@H](O)[C@H]2O)n1	none
CC(C)NC(=O)C1(C)CCN1C(=O)c1cccc(F)c1 (stereo not drawn)	none
CCC(C)(C)NC(=O)Cn1c(-c2ccc(C)cc2)noc1=O	none
Cc1ccc(-c2nnc(SCC(C)C)n2C)cc1	none
CN(C(=O)c1cccs1)c1ccccc1C(=O)O	MBD2 DNA inh 15.8, UHRF1 MBD2 ctr 32.1 | UHRF1 ctr MBD2 inactive | MBD2 DBD conf inactive
Cc1cc(=O)n2nc(N3CCC(C(=O)NCc4ccccc4Cl)CC3)sc2n1	none
CSCCC(C(=O)NC(C)(C)C)n1c(-c2ccc(C)cc2)nc2ccccc21 (stereo not drawn)	none (no result: Rin1 Abl inh)
Cc1csc2c(SCC(=O)NNS(=O)(=O)c3cccc(C(F)(F)F)c3)ncnc12	none
Cc1ccsc1C(=O)Nc1ccc(O)c(-c2nc3ccccc3s2)c1	none
CCOc1ccc(NC(=O)c2cccc(-n3cccc3)c2)cc1S(=O)(=O)N1CCOCC1	MBD2 DNA inh 31, UHRF1 MBD2 ctr 54 | UHRF1 ctr MBD2 77 | MBD2 DBD conf 68
COc1cccc(CN(C)CCCn2ccc(NC(=O)OCc3ccccc3)nc2=O)c1	none
CC(=O)Nc1sc2c(c1-c1nc3ccccc3s1)CCN(C(C)C)CC2	MBD2 DNA inh 22 (no result: Rin1 Abl inh, TCR-CD3 inh) | UHRF1 ctr MBD2 inactive | MBD2 DBD conf 26
O=C1NC2c3c(Cl)sc(Cl)c3C(=O)C2O1 (stereo not drawn)	MBD2 DNA inh 14, UHRF1 MBD2 ctr 35 | UHRF1 ctr MBD2 32 | MBD2 DBD conf 16
COc1ccc(Cc2c[nH]c(=O)[nH]c2=O)cc1	MBD2 DNA inh 16, UHRF1 MBD2 ctr 24 | UHRF1 ctr MBD2 inactive | MBD2 DBD conf inactive
COCOCCn1cc(CN2CCS(=O)(=O)N(Cc3ccc(-c4ccncc4)cc3)C(C(C)C)C2=O)nn1 (stereo not drawn)	none
O=C1CCCN1CC(O)CS(=O)(=O)Cc1ccc(Cl)c(Cl)c1 (stereo not drawn)	MBD2 DNA inh 16 | UHRF1 ctr MBD2 inactive | MBD2 DBD conf inactive
COCOCCn1cc(CN2CCS(=O)(=O)N(Cc3ccc(-c4ccc(Cl)c(Cl)c4)cc3)C(C)C2=O)nn1 (stereo not drawn)	none
CC(C)CN(C(=O)COC(=O)CNC(=O)c1ccccc1F)c1c(N)n(Cc2ccccc2)c(=O)[nH]c1=O	none
COC(=O)c1ccc(NC(=O)CCc2nnc3ccc(NCc4ccco4)nn23)cc1	MBD2 DNA inh 14.2 | UHRF1 ctr MBD2 inactive | MBD2 DBD conf inactive
COc1ccccc1NC1=C(N2CCCCC2)C(=O)c2ccccc2C1=O	none (no result: LEDGF integ inh, MBD2 DNA inh, UHRF1 MBD2 ctr, TCR-CD3 inh)
O=[N+]([O-])c1cc(Cc2ccccc2)cc(C=Nc2ccc(N3CCOCC3)cc2)c1O	none (no result: LEDGF integ inh, MBD2 DNA inh, UHRF1 MBD2 ctr, TCR-CD3 inh)
NS(=O)(=O)c1ccc(CCNC(=O)c2ccc3nccnc3c2)cc1	MBD2 DNA inh 15.0 | UHRF1 ctr MBD2 34.4 | MBD2 DBD conf 26.1
Cc1ccccc1CNC1CCCCC1	none
CCCCNC(=O)Cn1c(-c2ccc(OC)cc2)noc1=O	MBD2 DNA inh 14 | UHRF1 ctr MBD2 inactive | MBD2 DBD conf inactive
O=C(NCCc1c[nH]c2ccccc12)c1ccc(Br)o1	MBD2 DNA inh 16.2, UHRF1 MBD2 ctr 20.9 | UHRF1 ctr MBD2 inactive | MBD2 DBD conf inactive
Cc1onc(-c2c(Cl)cccc2Cl)c1C(=O)NCCc1ccc(S(N)(=O)=O)cc1	MBD2 DNA inh 14.3, UHRF1 MBD2 ctr 32.3 | UHRF1 ctr MBD2 inactive | MBD2 DBD conf inactive
Cc1ccccc1NC(=O)c1ccc(CN2CCc3ccccc3C2)cc1	MBD2 DNA inh 33.6 | UHRF1 ctr MBD2 inactive | MBD2 DBD conf inactive
COc1cc(OC)cc(-c2sc3ccc(OC)cc3c2C#CC2(N)CCCCC2)c1	MBD2 DNA inh 14, UHRF1 MBD2 ctr 29 | UHRF1 ctr MBD2 inactive | MBD2 DBD conf inactive
COc1ccc(NC(=S)N2CCC(NC(=O)c3ccc(F)cc3)CC2)cc1	none
COc1ccc(Cl)cc1NC(=S)N1CCC(c2ccc(C)cc2)C1 (stereo not drawn)	MBD2 DNA inh 22.8 | UHRF1 ctr MBD2 inactive | MBD2 DBD conf inactive
Cc1ccc(Br)cc1S(=O)(=O)Nc1cccnc1	MBD2 DNA inh 18, UHRF1 MBD2 ctr 36 | UHRF1 ctr MBD2 inactive | MBD2 DBD conf inactive
Nc1nc(SCC(=O)N2CCN(c3ccc(F)cc3)CC2)n[nH]1	MBD2 DNA inh 48 | UHRF1 ctr MBD2 inactive | MBD2 DBD conf inactive
COC(=O)COc1cccc(NC(=O)c2ccccc2)c1	none
N#CCSc1ncnc2sc3c(c12)CCC3	MBD2 DNA inh 14.2, UHRF1 MBD2 ctr 23.6 | UHRF1 ctr MBD2 inactive | MBD2 DBD conf inactive
Cc1ccc(S(=O)(=O)N(C)C)cc1NC(=O)CCc1ccccc1	MBD2 DNA inh 20.5 | UHRF1 ctr MBD2 inactive | MBD2 DBD conf inactive
O=C(C(=O)N1CCC(CNS(=O)(=O)c2ccccc2OC(F)(F)F)CC1)c1cccs1	MBD2 DNA inh 28, UHRF1 MBD2 ctr 27 (no result: Rin1 Abl inh) | UHRF1 ctr MBD2 inactive | MBD2 DBD conf inactive
CC1CCCCN1C(=O)CNCc1ccc(F)cc1 (stereo not drawn)	MBD2 DNA inh 37 | UHRF1 ctr MBD2 inactive | MBD2 DBD conf inactive
Oc1cc(O)c2c(c1)O[C@H](c1ccc(O)c(O)c1)[C@@H](O)C2	none
COc1ccc(C(C)=NNC(=O)c2cccc(S(=O)(=O)N3CCCC3)c2)cc1	none
CN(C)[C@H]1CCN(c2ccc3c(c2)O[C@@H]2CCN(C2)S3(=O)=O)C1	MBD2 DNA inh 18 (no result: Rin1 Abl inh, TCR-CD3 inh) | UHRF1 ctr MBD2 inactive | MBD2 DBD conf inactive
Cc1ccc(C)c(NC(=O)Cn2nc(C)c3ccccc3c2=O)c1	MBD2 DNA inh 17 | UHRF1 ctr MBD2 inactive | MBD2 DBD conf inactive
CCOc1cccc(CN2CCCC(CNC(=O)c3cccc(OC)c3OC)C2)c1 (stereo not drawn)	MBD2 DNA inh 16 | UHRF1 ctr MBD2 inactive | MBD2 DBD conf inactive
CCOc1ccc(NC(=O)COC(=O)c2cc(S(=O)(=O)N3CCCC3)ccc2C)cc1	none
O=C(Nc1ccccc1Cl)c1ccn[nH]1	none
Cn1cnc([N+](=O)[O-])c1S(=O)(=O)Oc1ccccc1	MBD2 DNA inh 14 | UHRF1 ctr MBD2 inactive | MBD2 DBD conf inactive
